# According to PubChem BioAssay AID1851 (National Center for Advancing Translational Sciences (NCATS), 2009):
# Several values for one entry are separate records, joined by “and”; a condition that tells them apart may be missing. Equal values may be shown once. The whole screen tested about 16,000 compounds, of which about 2,600 (16%) were called active. About 20% were inconclusive and are not listed. The list is a sample of the results. Unmarked numbers belong to inactive results. The call rests on the fitted dose curve; in most records, active means well fitted curve in the direction sought with a large enough effect; inconclusive means small, poorly fitted or top-dose-only effect, or effect the other way; inactive means no such curve, though single readings can be large or run the other way. Peptide text beside a SMILES is read from it. * marks the point of attachment. Cbz = O=C(OCc1ccccc1)*
# Target: Cytochrome P450 2D6 (Homo sapiens) (UniProt P10635)
# Assay: Cytochrome panel assay with activity outcomes
# Settings: recombinant CYP, pro-luciferin dealkylation, luminescence, p450-cyp2d6; series mostly up to 57.1 µM; activity, negative = inhibition: at the top concentration
# On the % scale 0 is the no-effect control and ±100 the full control effect.
# Chain of Cytochrome P450 2D6 (Homo sapiens) (P10635 whole entry, looked up): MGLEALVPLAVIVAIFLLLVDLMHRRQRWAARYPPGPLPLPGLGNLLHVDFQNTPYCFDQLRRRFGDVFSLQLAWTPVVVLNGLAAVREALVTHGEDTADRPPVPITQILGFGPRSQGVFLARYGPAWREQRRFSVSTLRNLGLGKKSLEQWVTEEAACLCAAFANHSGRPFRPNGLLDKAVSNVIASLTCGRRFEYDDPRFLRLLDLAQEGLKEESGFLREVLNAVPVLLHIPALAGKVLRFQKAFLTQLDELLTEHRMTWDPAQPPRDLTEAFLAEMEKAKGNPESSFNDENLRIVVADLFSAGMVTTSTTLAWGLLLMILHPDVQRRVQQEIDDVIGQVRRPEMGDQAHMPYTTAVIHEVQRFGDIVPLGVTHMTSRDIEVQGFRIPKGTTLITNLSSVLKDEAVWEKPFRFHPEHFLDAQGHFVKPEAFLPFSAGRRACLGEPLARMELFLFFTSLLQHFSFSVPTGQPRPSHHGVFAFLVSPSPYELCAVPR
SMILES,"activity, negative = inhibition",AC50
CCOC(=O)COc1cc(OCC(=O)OCC)c2c(=O)cc(-c3ccccc3)oc2c1,32.3%,–
CC1(O)CC(=O)N(c2ccccc2)O1 (centres undefined),0.119%,–
CCOC(=O)N1CCN(C(=O)CNS(=O)(=O)c2cccs2)CC1,-18.3%,–
COc1cccc(/C=N/Nc2nc(N3CCCC3)nc(N3CCCC3)n2)c1O,13.7%,–
Cc1ccc(COn2c(-c3ccc(Cl)cc3)nc3ccc([N+](=O)[O-])cc32)cc1,-20.1%,–
O=C(c1ccncc1)N1CCC2(CCCN(C(c3ccccc3)c3ccccc3)C2)CC1,–,0.0398 µM (active)
O=C(CN1CCCC1)N/N=C/c1ccc(-c2cccc(Cl)c2)o1,-20.7%,–
CC1CCN(S(=O)(=O)c2ccc3c(c2)C(=NO)c2cc(S(=O)(=O)N4CCC(C)CC4)ccc2-3)CC1,0.589%,–
Cn1nc(C(F)(F)F)c(/C=N/OCc2c(Cl)cccc2Cl)c1Cl,-4.38%,–
CO[C@H]1COC(=O)C/C=C\[C@@H](C)[C@H](OC)COC(=O)CCC[C@@H]1C,17.9% [at 11.4 µM],–
c1ccc(Nc2nc(-c3cccnc3)nc3ccccc23)cc1,-11.1%,–
O=C(O)c1ccccc1Nc1cccc(OCc2ccc3ccccc3n2)c1,–,7.94 µM (active)
COc1ccc2c(c1)CCCC21NC(=O)N(CC(N)=O)C1=O (centres undefined),11.4%,–
COc1ccccc1/C=N/NC(=Nc1ccc(C)cc1)c1nc2ccccc2s1,3.23%,–
CN(C)S(=O)(=O)Oc1cccc(C(=O)Nc2ccccc2Cl)c1,-10.3%,–
Cc1ccc(C(=O)NCc2ccc(N3CCN(C(=O)OC(C)(C)C)CC3)cc2)cc1,-12.6%,–
Cc1nn(Cc2c(F)c(F)c(F)c(F)c2F)c(C)c1NC(=O)c1c(-c2ccccc2)nn(-c2ccccc2)c1C,3.5%,–
FC(F)(F)c1ccccc1-c1ccc2ncnc(N3CCOCC3)c2c1,-18.2%,–
Cc1ccc(C2NC(c3ccc(C)cc3)C(C)C(=NO)C2C)cc1 (centres undefined),–,0.562 µM (active)
COc1ccc(OC)c(NC(=O)CC(Cc2ccccc2OC)C(=O)O)c1 (centres undefined),25%,–
CNC(=O)COC(=O)c1cc2c(C)nn(-c3ccc(F)cc3)c2s1,-18.4%,–
COCCn1c(=O)cnc2cnc(Oc3ccccc3)nc21,-2.69%,–
O=C(Nc1cc2c(oc1=O)CCCC2=O)c1ccc(Cl)cc1,-15%,–
Clc1ccc([C@H](Cn2ccnc2)OCc2csc3c(Cl)cccc23)c(Cl)c1,–,5.01 µM (active)
O=C(NN=C1c2ccccc2-c2ccccc21)c1ccccn1,-9.72%,–

SMILES,"activity, negative = inhibition",AC50
COc1ccc(-n2c(=O)c(-c3cccs3)nc3cnc(Nc4cccc(OC)c4)nc32)cc1,6%,–
O=c1cc(-c2ccccc2)oc2cc(O)c(O)c(O)c12,-2.03%,–
COC(=O)c1ccccc1-c1ccc(/C=C2\C(=O)N(c3ccccc3)N=C2c2ccccc2)o1,-3.39%,–
O=C1CC2(CCCC2)CC(=O)N1CCNC[C@H]1COc2ccccc2O1,–,0.126 µM (active)
CCN1CCN(CCC(=O)Nc2cccc(OC)c2)CC1,-7.68%,–
COc1ccc(Oc2nc(C)cc(C)c2S(C)(=O)=O)cc1,-6.85%,–
CCOC(=O)c1cc(-c2ccc(Cl)cc2)nc2c1c(C)nn2CCC#N,-25.2%,–
CO[C@@H]1COC(=O)C/C=C\[C@H](C)[C@@H](NS(=O)(=O)c2ccc(C)cc2)COC(=O)C/C=C\[C@@H]1C,1.88% [at 11.4 µM] and 8.18% [at 11.4 µM],–
O=C(Nc1ccc(Nc2ccc3c(c2)C(=O)c2ccccc2C3=O)c2c1C(=O)c1ccccc1C2=O)c1ccccc1,-5.75% [at 11.4 µM],–
Cn1c(=O)c(-c2ccccc2)nc2cnc(N3CCOCC3)nc21,-3.69%,–
CC[C@H]1C2=C3C(CC[C@H]4C(OCc5ccc(F)cc5C(F)(F)F)OC[C@](C)([C@@H]34)N(C(=O)OC(C)(C)C)C2)C(COC(C)=O)C1COC(C)=O (some centres undefined),-7.25%,–
CN1CCN(C(=O)C(C(=O)c2ccc(F)cc2)n2ccccc2=O)CC1 (centres undefined),6.96%,–
N=C(N)CCNC(=O)[C@@H]1CCC(N)=N1,2.49% [at 11.4 µM],–
CCn1c(SCC(=O)Nc2nc3ccc(C)cc3s2)nc2c(c1=O)SC(C)C2 (centres undefined),-15.7%,–
O=C(C1CCN(S(=O)(=O)N2CCOCC2)CC1)N1CCN(Cc2ccccc2)CC1,-1.18%,–
COc1ccc(-n2c(=O)c(-c3cccc(F)c3)nc3cncnc32)cc1,-6.96%,–
COc1ccc(CNC(=O)Nc2cccs2)cc1OC,-3.61%,–
O=S1(=O)N[C@H]2CC[C@@H]3NS(=O)(=O)N[C@H]4CC[C@H](N1)N4S(=O)(=O)N23,12.7% [at 11.4 µM],–
COc1ccc(CNc2ccnc(-c3ccccc3OC)n2)c(OC)c1,–,3.98 µM (active)
CSc1cc(C)nc(NC(C)=O)n1,-5.56%,–
CC(C)[C@H](NC(=O)OCc1ccccc1)C(=O)N[C@H](C=O)Cc1ccccc1 (Cbz-Val-Phe-aldehyde),-11.9%,–
CCC(=O)NC(=S)Nc1ccc(NC(=O)COc2ccc(Cl)cc2Cl)cc1,-6.84%,–
Fc1ccc(-c2ccnc3nc(N4CCOCC4)nn23)cc1,-4.82%,–
O=C(c1ccc2c(=O)n(Cc3ccco3)c(=S)[nH]c2c1)N1CCN(c2ccccc2)CC1,-19.2%,–
FC(F)(F)c1nnc2c(Sc3ccccc3)nc3ccc(Cl)cc3n12,7.73%,–

SMILES,"activity, negative = inhibition",AC50
Nc1cc(Cl)ccc1Oc1ccc(Cl)cc1,–,15.8 µM (active)
O=C(NC(NC(=S)Nc1cc(Cl)ccc1Cl)C(Cl)(Cl)Cl)c1ccco1 (centres undefined),–,11.2 µM (active)
Cc1cccc2sc(NC(=O)C3c4ccccc4Oc4ccccc43)nc12,-27%,–
O=C(O)C[C@H](NC(=O)CP(=O)(O)O)C(=O)O.[NH-][C@@H]1CCCC[C@@H]1[NH-].[Pt],7.2% [at 11.4 µM],–
CCOC(=O)c1cc(C#N)c(Oc2ccccc2OC)nc1-c1ccccc1,0.22%,–
O=C(O)CC[C@@H](NC(=O)c1ccccc1C(=O)O)C(=O)O,0.18%,–
CC(=O)NCCNc1cc(-c2ccccc2C(F)(F)F)ncn1,-2.78%,–
O=C(O)c1ccc2c3c1cccc3c(=O)n1c3ccccc3nc21,–,15.8 µM (active)
Clc1ccc(-c2cc3ccccc3[nH]2)cc1,-18.3%,–
O=S(=O)(O)C1CCNCC1,1.02%,–
COc1cc(/C=C(\C#N)C(=O)NCC2CCCO2)c([N+](=O)[O-])cc1OC (centres undefined),-17.7%,–
CCOC(=O)c1c(NC(=O)Nc2ccccc2)sc(C)c1C,-25.9%,–
Cc1ccc(SCCNC(=O)c2ccccc2)cc1,-18.3%,–
N#CCCn1c(=O)c(-c2ccc(F)cc2)nc2cnc(N3CCOCC3)nc21,3.46%,–
S=C(S)NCCN1CCNCC1,-7.83% [at 11.4 µM],–
CCOc1ccc(CNC(=O)C2CC(=O)N(C3CCCC3)C2)cc1OC (centres undefined),-1.57%,–
COc1ccc(CNC(=O)CN(CC2CCCO2)C(=O)CNS(=O)(=O)c2ccccc2)cc1 (centres undefined),-2.1%,–
c1nc(NCCN2CCOCC2)c2cc(-c3ccoc3)ccc2n1,–,2 µM (active)
CC(C)NC(=O)N1CCN(c2ccncc2S(=O)(=O)N2CCOCC2)CC1,1.71%,–
COc1ccc(O[C@H]2C=C[C@@H](c3ccccc3)O[C@@H]2CO/N=C\[C@@H](C)[C@H](OCc2ccccc2)C(C)C)cc1,8.39% [at 11.4 µM],–
CCCCOC(OCCCC)[C@H](O)CSc1ccc2ccccc2c1,-15.8% [at 11.4 µM],–
Cc1cccc(C)c1NC(=O)COc1cccc(/C=N/NC(=O)C(=O)NCc2ccccc2)c1,3.74%,–
COC(=O)C1=CO[C@@H](C)[C@H]2CN3CCc4c([nH]c5ccccc45)[C@@H]3C[C@H]12,–,0.002 µM (active)
O=C(O)C1CCCN1C(=O)OCc1ccccc1 (centres undefined),-3.43%,–
O=C(c1ccco1)N1CCC2(CC1)CN(Cc1cc(C(F)(F)F)cc(C(F)(F)F)c1)C2,–,6.31 µM (active)

SMILES,"activity, negative = inhibition",AC50
COc1ccc(Cl)cc1NC(=O)NCCCl,10.6%,–
Cc1nonc1NC(=O)N1CCCC1,6.35%,–
COc1ccc2nc3c(c([Si](C)(C)C(C)(C)C)c2c1)Cn1c-3cccc1=O,–,2 µM (active)
CC(C)(C)c1nnc(NC(=O)c2cc(-c3ccccc3)nc3ccccc23)s1,14.1%,–
CO[C@H]1COC(=O)C/C=C\[C@@H](C)COC(=O)[C@@H](CCSC)NC(=O)C/C=C\[C@@H]1C,14% [at 11.4 µM] and 6.2% [at 11.4 µM],–
C[N+](C)(CCCOc1ccccc1)c1ccccc1,–,0.0158 µM (active)
CC(C)CCN1C(=O)c2ccc(-c3nc4ccccc4c(=O)o3)cc2C1=O,16.9%,–
O=C(O)c1cc2ccccc2c(Cc2cc3ccccc3c(C(=O)O)c2O)c1O (tested in a mixture with another compound),-5.53% [at 25.6 µM],–
C=CCNC(=O)c1cccn1-c1ccsc1C(=O)OC,15.1%,–
c1ccc(-c2nc(CSc3n[nH]c(-c4cccs4)n3)cs2)cc1,–,1.12 µM (active)
O=C(NNC(=S)NC(=O)c1cccnc1)c1ccccc1,-3.01%,–
CN(C)c1ccc(-c2cc(NCc3ccccc3)ncn2)cc1,-17.2%,–
Cc1ccc(C(=O)CSc2nc(C)cc(=O)[nH]2)cc1,-1.53%,–
COCCn1c(=O)c(-c2cc(F)cc(F)c2)nc2cnc(Oc3cccc(Cl)c3)nc21,-0.734%,–
CCOC(=O)N1CCN(C(=O)CN(C)S(=O)(=O)c2ccc3c(c2)C(C)(C)C(=O)N3C)CC1,20.2%,–
N=C1CCC[C@@H]1C(=S)SCCC(N)=O,0.37% [at 11.4 µM],–
Cc1cccc(CNc2nc(-c3ccccc3CN(C)C)nc3ccccc23)c1,–,12.6 µM (active)
CC(=O)Nc1ccc(S(=O)(=O)NCC2CCC(C(=O)NCCC(C)C)CC2)cc1 (centres undefined),-9.02%,–
CCOC(=O)CN1N=C(/C=C/c2ccc(C)cc2)CCC1=O,-3.19%,–
CCOC(=O)N1CCC(NC(=O)c2cc(S(=O)(=O)N3CCCC3)cn2C)CC1,-6.26%,–
CCCCC(=O)NC(=S)Nc1cccc(NC(=O)CC)c1,-10.2%,–
CCC(CC)C(=O)Nc1cccc(/C(C)=N\NC(=O)c2ccc(C)s2)c1,0.29%,–
COc1ccc2c(c1)c(CC(=O)O)c(C)n2C(=O)c1ccc(Cl)cc1,9.28%,–
O=C(c1ccncc1)N1CCC2(CC1)CCN(c1cccc(-c3ccccc3)c1)CC2,–,7.94 µM (active)
